Data as given in ChEMBL document CHEMBL3988442, “University of Dundee, Small-Polar-MMV Screening Library” (2021).
Out of some 66,000 compounds screened, about 960 (1.5%) showed an effect of 50% or more. What follows is part of a selection rich in strong results, with near analogues and random picks from the rest.

System: Trypanosoma brucei
Experiment: Trypanosoma brucei 72 hour study
Format: functional, organism-based
Set-up: scale not given: in the data most compounds retested in dose-response had high values

## Cn1cc(CN2CCC3(CC2)NC(=O)CC3c2ccncc2)cn1.O=C(O)C(F)(F)F.O=C(O)C(F)(F)F (stereo not given)
30 µM, 30.03 µM
  Percent Effect: 47.38%

## COc1ccc(S(=O)(=O)N2CCOC(Cn3ccnc3)C2)cc1.Cc1ccc(S(=O)(=O)O)cc1 (stereo not given)
30.3 µM, […]
  Percent Effect: -20.84%

## CCc1ncc(C(=O)NCCN(C)S(C)(=O)=O)cn1
30 µM, 30.03 µM
  Percent Effect: 1.892%

## CN(CCNC(=O)c1cnc(-c2ccccc2)nc1)S(C)(=O)=O
30 µM, 30.03 µM
  Percent Effect: 23.88%

## CN(CCNC(=O)c1cnc(-c2ccncc2)nc1)S(C)(=O)=O
30 µM, 30.03 µM
  Percent Effect: 61.08%

## CN(C)C(=O)NCc1cc(=O)n2c(n1)CN(Cc1ccoc1)CCC2.O=C(O)C(F)(F)F
30 µM, 30.03 µM
  Percent Effect: -46.36%

## Cc1nc(CN(C)C2CCN(CCn3cc(C#N)cn3)C2)no1 (stereo not given)
30.3 µM, […]
  Percent Effect: -2.287%

## Cc1cccc(OCCC(=O)N(C)CCC#N)c1C
30 µM, 30.03 µM
  Percent Effect: 43.96%

## Cc1cccc(OCCC(=O)N(C)CCNS(C)(=O)=O)c1C
30 µM, 30.03 µM
  Percent Effect: 57.14%

## Cc1cccc(OCCC(=O)N(C)CC(C)C#N)c1C (stereo not given)
30 µM, 30.03 µM
  Percent Effect: 9.501%

## Cc1ccc(-n2cccn2)cc1S(=O)(=O)N1C[C@H](C2CC2)[C@@H](N)C1
30 µM, 30.03 µM
  Percent Effect: 17.94%

## Cc1ccc(-n2cccn2)cc1S(=O)(=O)N1C[C@@H]2CC[C@H](C1)N(C)C2
30 µM, 30.03 µM
  Percent Effect: 75.01%

## COc1ccc(-n2cccn2)cc1S(=O)(=O)N1C[C@H](C2CC2)[C@@H](N)C1
30 µM, 30.03 µM
  Percent Effect: 27.88%

## COc1ccc(N2Cc3nc(=O)n(C(C)C)n3C2=O)cc1
30 µM, 30.03 µM
  Percent Effect: -34%

## CCN1CC2(CC1=O)CN(Cc1ccncc1)CCN(C(=O)C(C)C)C2.O=C(O)C(F)(F)F.O=C(O)C(F)(F)F (stereo not given)
30 µM, 30.03 µM
  Percent Effect: -22.83%

## O=C(NCCc1nnc2n1CCC2)N1CCC2(CCCCC2)C1
30.3 µM, […]
  Percent Effect: -13.71%

## O=C(NCCc1nnc2n1CCCCC2)N1CCC2(CCCC2)CC1
30.3 µM, […]
  Percent Effect: 99.8%

## O=C(NCc1nnc2n1CCC2)N1CCC2(CCCCC2)CC1
30.3 µM, […]
  Percent Effect: -3.097%

## O=C(C1CCOCC1)N1CCc2ncc(CN3CCCC3)n2CC1.O=C(O)C(F)(F)F
30.3 µM, […]
  Percent Effect: -192.2%

## CNC(=O)C(CC(C)C)NC(=O)c1cccc(-c2n[nH]c(C)n2)c1 (stereo not given)
30.3 µM, […]
  Percent Effect: -198.3%

## CNC(=O)C(CC(C)C)NC(=O)c1cccc(-c2nc(C)cs2)c1 (stereo not given)
30.3 µM, […]
  Percent Effect: 71.45%

## COc1cccc(-c2nc(C)c(C(=O)N[C@@H](CC(C)C)C(=O)O)s2)c1
30 µM, 30.03 µM
  Percent Effect: -38.77%

## NC(=O)NCC(=O)N1C[C@H]2CC[C@@H]1CN(Cc1cscn1)C2
30 µM, 30.03 µM
  Percent Effect: -50.24%

## CN(C)[C@@H]1CCN(CC2CC2)[C@H]1Cc1cnn(C)c1.O=C(O)C(F)(F)F.O=C(O)C(F)(F)F
30.3 µM, […]
  Percent Effect: -399.8%

## COc1ccc2[nH]cc(-c3ccnc(N4CCC(C)CC4)n3)c2c1
30.3 µM, […]
  Percent Effect: 23.49%

## O=c1[nH]c(-c2ccncc2)ncc1-c1ccnc(NC2CCCCC2)n1
30.3 µM, […]
  Percent Effect: -18.66%

## COc1ccc2[nH]cc(-c3ccnc(NC4CCCC4)n3)c2c1
30.3 µM, […]
  Percent Effect: 82.65%

## COCCN1CCC2(CCC(=O)N2Cc2csc(C)n2)CC1.O=C(O)C(F)(F)F.O=C(O)C(F)(F)F
30.3 µM, […]
  Percent Effect: -13.8%

## CC(=O)N1[C@@H](C(=O)NCC2CC2)C[C@@H]2CN(Cc3nccs3)C[C@@H]21.O=C(O)C(F)(F)F
30.3 µM, […]
  Percent Effect: -16.07%

## Cc1ccc(C(=O)N(CCC#N)Cc2ccccn2)cc1C
30 µM, 30.03 µM
  Percent Effect: 52.21%

## COc1cc(C(=O)N(CCC#N)Cc2ccccn2)ccc1C
30 µM, 30.03 µM
  Percent Effect: 33.36%

## COc1cc(C(=O)N(CCC#N)Cc2ccccn2)cc(OC)c1C
30 µM, 30.03 µM
  Percent Effect: 4.832%

## Cc1cnn(C2CCCN(C(=O)c3ccc(-n4cccn4)nc3)C2)c1 (stereo not given)
30.3 µM, […]
  Percent Effect: -2.436%
10 mM, 10 mM as filed; unlikely as a test dose
  Percent Effect: -29.12%

## O=C(O)C(F)(F)F.O=C1CCCN1Cc1nnn2c1CN(c1cccnc1)CCC2
30.3 µM, […]
  Percent Effect: -14.81%

## Cc1ccc(CN2Cc3c(C(=O)N4CCCC4)nn(C)c3C2)s1.O=C(O)C(F)(F)F
30 µM, 30.03 µM
  Percent Effect: -54.81%

## CN(C)Cc1nnn2c1CN(Cc1cccnc1)CCC2.O=C(O)C(F)(F)F.O=C(O)C(F)(F)F.O=C(O)C(F)(F)F
30 µM, 30.03 µM
  Percent Effect: -10.93%

## Cc1cc(C)n(-c2ccccc2NC(=O)NCCCN(C)S(C)(=O)=O)n1
30 µM, 30.03 µM
  Percent Effect: -25.36%

## Cc1nn(-c2ncnc3[nH]cnc23)c2c1C(C(C)(C)C)CC(=O)N2 (stereo not given)
30 µM, 30.03 µM
  Percent Effect: 101.7%

## Cc1nn(-c2ncnc3[nH]cnc23)c2c1C(CC(C)C)CC(=O)N2 (stereo not given)
30 µM, 30.03 µM
  Percent Effect: 53.52%

## CC(C)CC1SCC(=O)Nc2c1cnn2C(C)C (stereo not given)
30 µM, 30.03 µM
  Percent Effect: 38.7%

## Cc1nn(-c2ncnc3[nH]cnc23)c2c1C(C(C)C)CC(=O)N2 (stereo not given)
30 µM, 30.03 µM
  Percent Effect: 16.15%

## Cc1ccc(-n2nc(C)c3c2NC(=O)CC3c2cnc(N)s2)cc1 (stereo not given)
30.3 µM, […]
  Percent Effect: 2.745%

## Cc1nn(-c2ccccc2)c2c1C(c1ccc(C(=O)O)cc1)CC(=O)N2 (stereo not given)
30 µM, 30.03 µM
  Percent Effect: 16.38%

## CC[C@@H](CO)Nc1cc(-c2cn[nH]c2)ncn1
30.3 µM, […]
  Percent Effect: -17.33%
